From PubChem BioAssay (NCI) come the findings set out here.

Assay [1] can be described thus: NCI Yeast Anticancer Drug Screen. Data for the rad50 strain (AID 155).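 Note: 0% = growth of vehicle-only cultures of the same strain.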 As to conditions: S. cerevisiae rad50 strain growth inhibition, stronger effect = higher value. The procedure, abridged:
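Yeast carrying a defined DNA repair defect were exposed to test compounds, and growth was compared with vehicle-treated controls to give percent inhibition.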

Assay [2] in a line: NCI Yeast Anticancer Drug Screen. Data for the mec2-1 strain (AID 157). The note with it: S. cerevisiae mec2-1 strain, stronger effect = higher value. Summed up:
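Using mec2-1 yeast: add compound, measure growth, express inhibition versus vehicle-treated cultures.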

A short description of assay [3]: NCI Yeast Anticancer Drug Screen. Data for the sgs1 mgt1 strain (AID 161).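 Note: 0% = growth of cultures given vehicle only.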 As to conditions: S. cerevisiae sgs1 mgt1 strain, stronger effect = higher value. Summed up:
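Compounds are added to genetically altered yeast, and growth is compared with cultures given vehicle alone to give percent inhibition.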

Assay [4] in a line: NCI Yeast Anticancer Drug Screen. Data for the cln2 rad14 strain (AID 165).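 Note: 0% = growth equal to vehicle treated cultures.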 As to conditions: S. cerevisiae cln2 rad14 strain, stronger effect = higher value. The procedure, abridged: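 Yeast strain cln2 rad14, bearing defects in cell cycle control and DNA repair, serves as the test system; values reflect growth inhibition compared with vehicle.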
The nature of assay [5]: NCI Yeast Anticancer Drug Screen. Data for the bub3 strain (AID 167). The note with it: S. cerevisiae bub3 mutant strain, stronger effect = higher value. Summed up:
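Compounds were applied to a genetically altered yeast strain carrying a cell-cycle control defect. Growth inhibition was scored against vehicle-treated controls.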

Assay [6] in a line: NCI Yeast Anticancer Drug Screen. Data for the mlh1 rad18 strain (AID 175). The note with it: S. cerevisiae mlh1 rad18 strain growth inhibition, stronger effect = higher value. The procedure, abridged: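 Steps: expose repair-defective yeast to compound; measure growth; express inhibition against vehicle-treated controls.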
Where [7] appears, read: at 5.0 µM (retest, dose inferred, filed as 0.5).
Setting [8] is: at 50.0 µM (retest, dose inferred, filed as 5.0).

This is part of a sample that, as a whole, favours compounds with a hit. Of some 79,000 tested, about 15% had one in any assay. Values without a mark were called inactive. The source made the active and inactive calls. Cut-off read from the data, not from the text of the source: active = growth inhibition above about 70%; inactive = the rest.

On to `O=c1oc(-c2ccc(Cl)cc2[N+](=O)[O-])nc2ccccc12`, for which the growth inhibition in assay [1] (setting [7]) was 16%; in assay [1] (setting [8]), 10%; in assay [1] (at 50.0 µM), 77.2% (active); in assay [2] (setting [7]), 17%; in assay [2] (setting [8]), -1%; in assay [2] (at 50.0 µM), 63.6%. In addition, the growth inhibition in assay [3] (setting [7]) was 5%; in assay [3] (setting [8]), 6%; in assay [3] (at 50.0 µM), 70.3% (active); in assay [4] (setting [7]), 31%; in assay [4] (setting [8]), 5%; in assay [4] (at 50.0 µM), 39.2%. Besides, the growth inhibition in assay [5] (setting [7]) was -6%; in assay [5] (setting [8]), 6%; in assay [5] (at 50.0 µM), 66.5%; in assay [6] (setting [7]), -23%; in assay [6] (setting [8]), -13%; in assay [6] (at 50.0 µM), 68.5%.
`O=C(O)CCCc1ccc2c(c1)CC1(C2)Cc2ccc(CCCC(=O)O)cc2C1`: the growth inhibition in assay [1] (setting [7]) was 28%; in assay [1] (setting [8]) it was 44%; in assay [1] (at 50.0 µM) it was -38%; in assay [2] (setting [7]), 21%; in assay [2] (setting [8]), 33%; in assay [2] (at 50.0 µM), 2.15%. In addition, the growth inhibition in assay [3] (setting [7]) was 27%; in assay [3] (setting [8]), 38%; in assay [3] (at 50.0 µM) it was -28.3%; in assay [4] (setting [7]), 22%; in assay [4] (setting [8]) it was 27%; in assay [4] (at 50.0 µM) it was 8.65%. Further, the growth inhibition is 20% in assay [5] (setting [7]); 29% in assay [5] (setting [8]); 9.45% in assay [5] (at 50.0 µM); 28% in assay [6] (setting [7]); 45% in assay [6] (setting [8]); -5.8% in assay [6] (at 50.0 µM).
As for `O=C(/C=C/c1ccccc1Cl)c1ccc(F)cc1`, the growth inhibition in assay [1] (setting [7]) was 7%; in assay [1] (setting [8]), 22%; in assay [1] (at 50.0 µM), 54.2%; in assay [2] (setting [7]), -12%; in assay [2] (setting [8]), 20%; in assay [2] (at 50.0 µM), 70.4% (active). For the same compound, the growth inhibition in assay [3] (setting [7]) is -1%; in assay [3] (setting [8]), -4%; in assay [3] (at 50.0 µM) it was 53.8%; in assay [4] (setting [7]), 9%; in assay [4] (setting [8]), 17%; in assay [4] (at 50.0 µM), 34%. The growth inhibition in assay [5] (setting [7]) was 33%; in assay [5] (setting [8]), 51%; in assay [5] (at 50.0 µM), 78.8% (active); in assay [6] (setting [7]) it was 8%; in assay [6] (setting [8]) it was 47%; in assay [6] (at 50.0 µM) it was 29.6%.
Regarding `Cc1nc(-c2ccc(N=Cc3ccc(N(CCOS(C)(=O)=O)CCOS(C)(=O)=O)cc3Cl)cc2)c(C)s1`, the growth inhibition in assay [1] (setting [7]) is 1%; in assay [1] (setting [8]), 33%; in assay [1] (at 50.0 µM), 40.1%; in assay [2] (setting [7]), -68%; in assay [2] (setting [8]) it was -1%; in assay [2] (at 50.0 µM), 13.1%. Besides, the growth inhibition was 2% in assay [3] (setting [7]); 17% in assay [3] (setting [8]); 55.3% in assay [3] (at 50.0 µM); 6% in assay [4] (setting [7]); -4% in assay [4] (setting [8]); -9.2% in assay [4] (at 50.0 µM). For the same compound, the growth inhibition in assay [5] (setting [7]) is 0%; in assay [5] (setting [8]), -1%; in assay [5] (at 50.0 µM), -8.8%; in assay [6] (setting [7]), 4%; in assay [6] (setting [8]), 37%; in assay [6] (at 50.0 µM), 73% (active).
Take `CC(=O)SCC(=O)Nc1ccc(Cl)cc1`: the growth inhibition in assay [1] (setting [7]) is 9%; in assay [1] (setting [8]) it was 91% (active); in assay [1] (at 50.0 µM), 88% (active); in assay [2] (setting [7]) it was 1%; in assay [2] (setting [8]), 81% (active); in assay [2] (at 50.0 µM), 68.9%. Moreover, the growth inhibition in assay [3] (setting [7]) was -4%; in assay [3] (setting [8]) it was 85% (active); in assay [3] (at 50.0 µM), 91.1% (active); in assay [4] (setting [7]), 2%; in assay [4] (setting [8]), 43%; in assay [4] (at 50.0 µM), 58.5%. The growth inhibition in assay [5] (setting [7]) is -18%; in assay [5] (setting [8]) it was 90% (active); in assay [5] (at 50.0 µM) it was 79.9% (active); in assay [6] (setting [7]), 7%; in assay [6] (setting [8]), 90% (active); in assay [6] (at 50.0 µM), 91.6% (active).
As to `O=[N+]([O-])c1ccc(Sc2ccc([N+](=O)[O-])o2)o1`, the growth inhibition is 93% (active) in assay [1] (setting [7]); 99% (active) in assay [1] (setting [8]); 99.2% (active) in assay [1] (at 50.0 µM); 94% (active) in assay [2] (setting [7]); 100% (active) in assay [2] (setting [8]); 99.5% (active) in assay [2] (at 50.0 µM). The growth inhibition in assay [3] (setting [7]) was 97% (active); in assay [3] (setting [8]) it was 100% (active); in assay [3] (at 50.0 µM), 99.4% (active); in assay [4] (setting [7]), 71% (active); in assay [4] (setting [8]) it was 99% (active); in assay [4] (at 50.0 µM), 99.2% (active). For the same compound, the growth inhibition in assay [5] (setting [7]) is 96% (active); in assay [5] (setting [8]), 99% (active); in assay [5] (at 50.0 µM) it was 99.5% (active); in assay [6] (setting [7]), 98% (active); in assay [6] (setting [8]) it was 99% (active); in assay [6] (at 50.0 µM) it was 99.1% (active).
As for `S=c1[nH]nc(SCc2ccc(Cl)c(Cl)c2)c2[nH]cnc12`, the growth inhibition in assay [1] (setting [7]) is -4%; in assay [1] (setting [8]), -13%; in assay [1] (at 50.0 µM) it was 1.45%; in assay [2] (setting [7]) it was -11%; in assay [2] (setting [8]), -2%; in assay [2] (at 50.0 µM), 9.2%. Also, the growth inhibition is -14% in assay [3] (setting [7]); -14% in assay [3] (setting [8]); 21.2% in assay [3] (at 50.0 µM); -10% in assay [4] (setting [7]); -16% in assay [4] (setting [8]); 28.8% in assay [4] (at 50.0 µM). The growth inhibition was -8% in assay [5] (setting [7]); -8% in assay [5] (setting [8]); 9.25% in assay [5] (at 50.0 µM); -21% in assay [6] (setting [7]); -16% in assay [6] (setting [8]); 5.2% in assay [6] (at 50.0 µM).
On to `CN1C(=O)CCCCCCCCCCSc2ccccc21`, for which the growth inhibition in assay [1] (setting [7]) was 7%; in assay [1] (setting [8]), 97% (active); in assay [1] (at 50.0 µM), 99% (active); in assay [2] (setting [7]), 8%; in assay [2] (setting [8]), 99% (active); in assay [2] (at 50.0 µM) it was 99% (active). The growth inhibition is 4% in assay [3] (setting [7]); 97% (active) in assay [3] (setting [8]); 99.2% (active) in assay [3] (at 50.0 µM); 7% in assay [4] (setting [7]); 99% (active) in assay [4] (setting [8]); 96.7% (active) in assay [4] (at 50.0 µM). Further, the growth inhibition is 16% in assay [5] (setting [7]); 98% (active) in assay [5] (setting [8]); 98.3% (active) in assay [5] (at 50.0 µM); 6% in assay [6] (setting [7]); 98% (active) in assay [6] (setting [8]); 98.8% (active) in assay [6] (at 50.0 µM).
For the compound `O=C1/C(=C/c2ccc([N+](=O)[O-])cc2)Sc2scc(-c3cccc([N+](=O)[O-])c3)[n+]21`, the growth inhibition in assay [1] (setting [7]) was 69%; in assay [1] (setting [8]), 98% (active); in assay [1] (at 50.0 µM) it was 83.5% (active); in assay [2] (setting [7]) it was 69%; in assay [2] (setting [8]), 98% (active); in assay [2] (at 50.0 µM), 89.5% (active). Moreover, the growth inhibition in assay [3] (setting [7]) was 96% (active); in assay [3] (setting [8]), 99% (active); in assay [3] (at 50.0 µM), 90.6% (active); in assay [4] (setting [7]) it was 53%; in assay [4] (setting [8]) it was 98% (active); in assay [4] (at 50.0 µM), 90.6% (active). Further, the growth inhibition in assay [5] (setting [7]) is 99% (active); in assay [5] (setting [8]), 99% (active); in assay [5] (at 50.0 µM), 87% (active); in assay [6] (setting [7]), 51%; in assay [6] (setting [8]), 99% (active); in assay [6] (at 50.0 µM), 91.1% (active).
As to `CC1CCC(C(C)C2C(O)CC3C4CCC5CC(O)CCC5(C)C4CCC32C)NC1` (stereo not given), the growth inhibition in assay [1] (setting [7]) was 3%; in assay [1] (setting [8]), 98% (active); in assay [1] (at 50.0 µM), 91.8% (active); in assay [2] (setting [7]), 1%; in assay [2] (setting [8]) it was 96% (active); in assay [2] (at 50.0 µM), 82.2% (active). Also, the growth inhibition is 6% in assay [3] (setting [7]); 97% (active) in assay [3] (setting [8]); 93.2% (active) in assay [3] (at 50.0 µM); -4% in assay [4] (setting [7]); 96% (active) in assay [4] (setting [8]); 90% (active) in assay [4] (at 50.0 µM). In addition, the growth inhibition in assay [5] (setting [7]) was 2%; in assay [5] (setting [8]) it was 95% (active); in assay [5] (at 50.0 µM), 90% (active); in assay [6] (setting [7]), 4%; in assay [6] (setting [8]) it was 97% (active); in assay [6] (at 50.0 µM), 92.9% (active).
